High-throughput results (PubChem BioAssay)
Most compounds without a hit are left out; they make up all but 2.5% or so of the library.
Mot1-301 SUMO = SUMOylation pathway inhibition by Mot1-301 growth rescue; AID 2716; hit rate 1% among 320,000; S. cerevisiae Mot1-301 growth rescue, ATP luminescence, 38.5C; percent above DMSO median, 100 means doubled; growth rescue, % at 18.8 µM;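 active = every valid replicate shows activation above 250% relative to neutral control wells; inactive = the rest, any valid replicate at or below 250%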;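 note: OY570 slx delta 5 strain wells were the positive control but not used for scaling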
ATG4B inhibitor = ATG4B (human) cysteine protease inhibition. Q9Y4P1. ATG4B cleavage of LC3-PLA2, NBD-HPC fluorescence, 1 h. inhibition, % at 8.33 µM. hit rate 0.51% among 340,000; in the data active = inhibition above about 40%
Target sequence (Q9Y4P1 whole entry, looked up): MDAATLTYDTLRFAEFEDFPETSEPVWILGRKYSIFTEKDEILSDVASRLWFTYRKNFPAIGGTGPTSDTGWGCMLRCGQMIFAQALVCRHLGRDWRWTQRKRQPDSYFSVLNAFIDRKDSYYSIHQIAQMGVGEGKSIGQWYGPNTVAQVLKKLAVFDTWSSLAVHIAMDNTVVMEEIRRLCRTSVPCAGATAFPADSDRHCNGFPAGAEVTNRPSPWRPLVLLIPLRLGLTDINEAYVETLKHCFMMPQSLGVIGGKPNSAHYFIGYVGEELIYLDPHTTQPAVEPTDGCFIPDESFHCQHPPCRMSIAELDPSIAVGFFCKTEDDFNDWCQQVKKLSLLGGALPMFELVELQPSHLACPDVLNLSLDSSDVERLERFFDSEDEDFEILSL
V-ATPase pH = alters yeast V-ATPase proton transport | S. cerevisiae, pHLuorin cytosolic pH fluorescence | hit rate 0.37% among 350,000 | response, % at 10 µM; in the data active = response mostly above about 7.3%, no sharp cut-off; inactive = mostly below about 5.4%; note: actives read high
AI-2 QS modul = Vibrio harveyi AI-2 quorum sensing modulation. hit rate 0.4% among 300,000. Vibrio harveyi JMH597 AI-2 luminescence/OD600 ratio, 9 h; stronger effect = lower value; strain lacks LuxN and CqsS sensors; 0 = neutral-control median. activity change, % at 7.5 µM. AID 2094; in the data active = activity change below about -75%, passing the limit was not always enough; inconclusive = no clear call, values can overlap the other calls;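 note: luminescence divided by OD600 gain over 9 h not by final OD600 alone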
Efflux pump inh = inhibitors of Candida antifungal efflux pumps expressed in yeast | hit rate 0.44% among 330,000 | AID 485275 | S. cerevisiae Candida pump triplex, Nile Red efflux | inhibition, % at 10 µM;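 active = plate passing quality check with inhibition over a set limit, or well fluorescence over plate mean plus 4 SD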;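 note: Nile Red retained in pooled yeast measured as flow cytometry median fluorescence; 0% = buffer negative control and 100% = Enniatin B positive control; higher means more Nile Red kept so more efflux inhibition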
JMH597 growth rt = retest: blocks Vibrio harveyi JMH597 growth; shares compounds with AI-2 QS modul; OD600 absorbance, 9 h; lacks LuxN and CqsS sensors; growth inhibition, % at 7.5 µM; hit rate 1% among 750;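 active = every replicate shows growth inhibition above 50%; inconclusive = at least half, but not all, replicates pass that cutoff; inactive = fewer than half of replicates pass it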
BB721 const-QS lum = retest counter-screen: luminescence loss in constitutive-on quorum sensing strain BB721. shares compounds with AI-2 QS modul. Vibrio harveyi BB721 luminescence, 9 h. inhibition, % at 7.5 µM. hit rate 95% among 750. AID 2727;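 active = inhibition above about 80% in every replicate, not just on average, limit read from the data; inconclusive = at least half of replicates past the limit, but not all; inactive = fewer than half of replicates past the limit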
BB721 growth = retest: blocks Vibrio harveyi BB721 growth; shares compounds with AI-2 QS modul; OD600 absorbance, 9 h; growth inhibition, % at 7.5 µM; hit rate 3% among 750; AID 2728;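 active = every replicate shows growth inhibition above 50%; inconclusive = at least half but not all replicates above 50% inhibition; inactive = under half of replicates above 50% inhibition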
JMH597 AI-2 mod = Vibrio harveyi AI-2 signaling luminescence modulation – JMH597 strain, confirmation; Vibrio harveyi JMH597 AI-2 quorum sensing luminescence, 9 h; luxN and CqsS knockout, AI-2 only; hit rate 97% among 750; AID 2736; shares compounds with AI-2 QS modul; inhibition, % at 7.5 µM;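 active = every replicate shows more than 75% inhibition of signal versus neutral control wells; inconclusive = half to three quarters of replicates exceed 75% inhibition; inactive = fewer than half of replicates exceed 75% inhibition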
An asterisk follows results filed as active.

COC(=O)c1ccc(NC(=O)CN2C(=O)c3ccccc3S2(=O)=O)cc1 was read as Mot1-301 SUMO 128.8, ATG4B inhibitor 2.9, V-ATPase pH -2.6, AI-2 QS modul -89.9*, Efflux pump inh -0.3, JMH597 growth rt 16.9, BB721 const-QS lum 96.1*, BB721 growth 4.3 and JMH597 AI-2 mod 97.0*.
For Cc1ccc(/C=N/NC(=O)Cc2c(F)cccc2Cl)s1 the results were Mot1-301 SUMO -3.9, ATG4B inhibitor 0.7, V-ATPase pH -3.4, AI-2 QS modul 0.2 and Efflux pump inh -0.1.
`O=C(Nc1ccc(S(=O)(=O)N2CCCC2)cc1)C1COc2ccccc2O1` (stereo not given) gave Mot1-301 SUMO 379.3, ATG4B inhibitor -7.8, V-ATPase pH 1.6, AI-2 QS modul inconclusive, Efflux pump inh 0.1, JMH597 growth rt 23.3, BB721 const-QS lum 92.8*, BB721 growth -23.0 and JMH597 AI-2 mod 98.7*.
O=C(O)c1cccc(NC(=O)c2ccccc2NC(=O)c2cccc([N+](=O)[O-])c2)c1 was read as Mot1-301 SUMO 4.7, ATG4B inhibitor -0.7, V-ATPase pH 6.4, AI-2 QS modul 18.1 and Efflux pump inh 0.4.
For O=C(c1ccc(Cl)c([N+](=O)[O-])c1)N(Cc1ccc(F)cc1)C1CCS(=O)(=O)C1 (stereo not given) the results were Mot1-301 SUMO -4.2, ATG4B inhibitor -0.3, V-ATPase pH 3.4, AI-2 QS modul 25.8 and Efflux pump inh -0.1.
For CCOc1ccc(NC(=O)CN2C(=O)NC(CCSC)C2=O)cc1 (stereo not given) the results were Mot1-301 SUMO -5.2, ATG4B inhibitor 2.6, V-ATPase pH -0.5, AI-2 QS modul -78.7*, Efflux pump inh 0.2, JMH597 growth rt 7.6, BB721 const-QS lum 90.8*, BB721 growth 6.9 and JMH597 AI-2 mod 93.8*.
For O=C1CC(C(=O)N2CCCc3ccccc32)CN1c1ccc(F)cc1 (stereo not given) the results were Mot1-301 SUMO -4.3, ATG4B inhibitor -2.5, V-ATPase pH -1.3, AI-2 QS modul 4.2 and Efflux pump inh 0.0.
`Cc1ccc(O)c(NC(=O)CCC2CCCCC2)c1` gave ATG4B inhibitor 0.5, V-ATPase pH -2.1, AI-2 QS modul -83.7*, Efflux pump inh 0.2, JMH597 growth rt 17.2, BB721 const-QS lum 93.2*, BB721 growth 16.8 and JMH597 AI-2 mod 95.3*.
Nn1c(SCc2ccc(Br)cc2)nnc1-c1cccnc1 was read as Mot1-301 SUMO 11.1, ATG4B inhibitor -1.9, V-ATPase pH 0.5, AI-2 QS modul -86.5*, Efflux pump inh -0.1, JMH597 growth rt 20.6, BB721 const-QS lum 95.5*, BB721 growth 10.9 and JMH597 AI-2 mod 96.4*.
`O=C(Cc1ccccc1[N+](=O)[O-])Nc1ccc(S(=O)(=O)N2CCCC2)cc1` gave Mot1-301 SUMO -4.8, V-ATPase pH -1.6, AI-2 QS modul inconclusive, Efflux pump inh -0.2, JMH597 growth rt 15.4, BB721 const-QS lum 92.9*, BB721 growth 20.8 and JMH597 AI-2 mod 94.0*.
`NS(=O)(=O)c1cccc(NC(=O)Cn2cnc3ccccc3c2=O)c1` gave Mot1-301 SUMO 128.8, ATG4B inhibitor -0.7, V-ATPase pH -2.0, AI-2 QS modul -85.1*, Efflux pump inh -0.1, JMH597 growth rt 18.0, BB721 const-QS lum 93.1*, BB721 growth -3.1 and JMH597 AI-2 mod 94.7*.
Screening CC(C)(C)NC(=O)COC(=O)c1ccc2c(c1)C(=O)N(Cc1ccco1)C2=O returned Mot1-301 SUMO 9.4, ATG4B inhibitor 4.6, V-ATPase pH 3.8, AI-2 QS modul 17.7 and Efflux pump inh 0.1.
Screening CCCc1cc(C(=O)Nc2ccc(F)c(Cl)c2)no1 returned Mot1-301 SUMO 2.2, ATG4B inhibitor -9.9, V-ATPase pH -0.1, AI-2 QS modul -82.0*, Efflux pump inh 0.3, JMH597 growth rt 37.6, BB721 const-QS lum 96.4*, BB721 growth -77.7 and JMH597 AI-2 mod 96.9*.
For O=C(CSc1nncs1)Nc1ccc(S(=O)(=O)N2CCCC2)cc1 the results were Mot1-301 SUMO 5.3, ATG4B inhibitor -15.3, V-ATPase pH 2.6, AI-2 QS modul -83.4*, Efflux pump inh -0.1, JMH597 growth rt 0.4, BB721 const-QS lum 92.9*, BB721 growth 19.1 and JMH597 AI-2 mod 94.9*.
Screening COc1ccc(CN2C(=O)c3cccnc3C2=O)cc1S(=O)(=O)N(C)Cc1ccco1 returned Mot1-301 SUMO 184.1, ATG4B inhibitor -1.3, V-ATPase pH 3.2, AI-2 QS modul 20.5 and Efflux pump inh 0.6.
For O=C(CCC1CCCCC1)Nc1ccccc1O the results were Mot1-301 SUMO 6.8, ATG4B inhibitor 8.0, V-ATPase pH -1.2, AI-2 QS modul -85.0*, Efflux pump inh -0.1, JMH597 growth rt 23.7, BB721 const-QS lum 93.6*, BB721 growth 23.5 and JMH597 AI-2 mod 93.8*.
Screening COc1ccc(Cc2nc(-c3ccccc3)no2)cc1 returned Mot1-301 SUMO 6.2, ATG4B inhibitor -3.1, V-ATPase pH 1.8, AI-2 QS modul -92.5*, Efflux pump inh 0.0, JMH597 growth rt 13.4, BB721 const-QS lum 97.6*, BB721 growth -43.7 and JMH597 AI-2 mod 98.4*.
Cc1ccccc1NC(=O)C(=O)NCC1CCCN1S(=O)(=O)c1cccs1 (stereo not given) was read as Mot1-301 SUMO 11.9, ATG4B inhibitor -3.2, V-ATPase pH 3.0, AI-2 QS modul 4.8 and Efflux pump inh -0.1.
Screening Cc1cccc2nc(CSc3ccccc3N)cn12 returned Mot1-301 SUMO 0.5, ATG4B inhibitor -9.9, V-ATPase pH -2.2, AI-2 QS modul 10.9 and Efflux pump inh 0.0.
Cc1cccc(NS(=O)(=O)c2ccc(Oc3ccccc3)cc2)n1 was read as Mot1-301 SUMO -5.4, ATG4B inhibitor -10.2, V-ATPase pH 0.0, AI-2 QS modul -89.3*, Efflux pump inh -0.2, JMH597 growth rt 25.1, BB721 const-QS lum 11.1, BB721 growth -19.9 and JMH597 AI-2 mod 96.4*.
For COc1cc(CCC(=O)N2CCN(c3ncccn3)CC2)cc(OC)c1OC the results were Mot1-301 SUMO -8.5, ATG4B inhibitor 3.1, V-ATPase pH -0.8, AI-2 QS modul 65.9 and Efflux pump inh 0.0.
For Clc1ccc(CSc2nnc(-c3cccnc3)o2)cc1 the results were Mot1-301 SUMO -14.6, ATG4B inhibitor -2.1, V-ATPase pH -1.4, AI-2 QS modul -92.9*, Efflux pump inh -0.1, JMH597 growth rt 27.3, BB721 const-QS lum 98.0*, BB721 growth 22.4 and JMH597 AI-2 mod 98.6*.
